DT40 TDP1 CPT: growth inhibition of DT40 Tdp1-/-;hTDP1 cells with camptothecin (screen for TDP1 inhibitors) | actives 12% (n = 420,000) | chicken DT40 Tdp1-/-;hTDP1 cells + 20 nM CPT, ATP luminescence, 48 h | Potency, µM (highest dose often 46.2 µM), for the others: at the top dose activity change, negative = growth inhibition, most hits filed as inhibitors | AID 686979; also: potency is read from the fitted curve at half-maximal effect; nearly all actives have a fitted effect of over 55% in size
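Chicken DT40 Tdp1-/- cells stably complemented with human TDP1 were seeded at 400 cells/well in medium containing 20 nM camptothecin, exposed to pin-transferred compounds, and grown at 37 °C for at least 48 hr. Viability was read as ATP luminescence.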
HT1080NT lethal: kills 2HG-producing HT-1080-NT fibrosarcoma cells; Potency, µM (series often up to 46.1 µM), for inactives: at the highest dose activity, negative = less viability, most hits filed as cytotoxic; actives 1.6% (n = 360,000); HT-1080-NT fibrosarcoma viability, CellTiter-Glo ATP luminescence, 48 h;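 also: NT is the 2HG producing partner of a matched IDH1 knockdown line; potency is read from the fitted curve at half-maximal effect; 0% = DMSO-treated cells and -100% = media-only wells without cells; nearly all actives have a fitted effect of over 55% in size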
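A 48-hour cytotoxicity screen used HT-1080-NT cells plated 2 hours before compound delivery. ATP-based CellTiter-Glo luminescence measured viability, normalized to DMSO and no-cell controls.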
12-LOX inh: blocks human arachidonate 12S-lipoxygenase | P18054 | purified 12hLO, xylenol orange hydroperoxide absorbance | Potency, µM (doses to about 108 µM), inactives show at the highest dose activity change, negative = inhibition, most hits filed as inhibitors | actives 1.1% (n = 580,000) | AID 1671190; also: potency is read from the fitted curve at half-maximal effect
Target sequence (P18054 whole entry, looked up): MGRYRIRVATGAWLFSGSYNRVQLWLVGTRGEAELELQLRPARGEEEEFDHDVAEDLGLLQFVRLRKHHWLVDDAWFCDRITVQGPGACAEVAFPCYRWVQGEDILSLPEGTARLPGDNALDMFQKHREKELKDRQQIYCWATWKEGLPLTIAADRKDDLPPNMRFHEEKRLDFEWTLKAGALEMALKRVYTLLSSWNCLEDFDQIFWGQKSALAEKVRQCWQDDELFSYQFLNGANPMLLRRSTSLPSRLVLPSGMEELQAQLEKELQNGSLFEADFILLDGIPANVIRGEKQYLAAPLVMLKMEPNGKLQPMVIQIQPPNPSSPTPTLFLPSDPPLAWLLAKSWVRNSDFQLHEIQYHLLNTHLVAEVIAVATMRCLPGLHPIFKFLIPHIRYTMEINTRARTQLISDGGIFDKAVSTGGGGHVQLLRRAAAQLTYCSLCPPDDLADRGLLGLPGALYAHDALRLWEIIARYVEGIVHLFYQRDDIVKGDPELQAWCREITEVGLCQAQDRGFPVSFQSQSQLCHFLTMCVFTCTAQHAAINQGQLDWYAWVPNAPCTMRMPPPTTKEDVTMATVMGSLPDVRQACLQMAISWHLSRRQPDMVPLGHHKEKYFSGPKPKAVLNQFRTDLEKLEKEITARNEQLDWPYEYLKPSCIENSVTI
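Purified human 12hLO (150 nM final) in 25 mM Hepes, 0.01% Triton X-100, pH 7.0 was preincubated 15 min at room temperature with compound. Then 40 uM arachidonic acid was added, 30 min. Hydroperoxide was read by Fe-XO absorbance ratio 573/405 nm.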
DT40 TDP1 no CPT: qHTS for Inhibitors of human tyrosyl-DNA phosphodiesterase 1 (TDP1): qHTS in cells in absence of CPT; DT40 Tdp1-/- hTDP1 cells, no CPT, ATP luminescence, 48 h; Potency, µM (titrated, usually from 46.2 µM), without a hit: top-dose activity change, negative = growth inhibition, usual class: inhibitors; actives 15% (n = 420,000); also: potency is read from the fitted curve at half-maximal effect; nearly all actives have a fitted effect of over 55% in size
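Stably hTDP1-transfected Tdp1-null chicken DT40 cells were treated with library compounds minus camptothecin and grown for at least 48 hr at 37 °C, after which cellular ATP was quantified by luminescence.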
HT1080 IDH1KD tx: HT-1080 IDH1 knockdown cell toxicity (counter line). HT-1080 IDH1 knockdown viability, ATP luminescence, 48 h. Potency, µM (titrated, usually from 46.1 µM), for the others: top-dose activity, negative = toxicity, actives largely listed as cytotoxic. actives 2% (n = 360,000);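 also: potency is read from the fitted curve at half-maximal effect; 0% = DMSO wells and -100% = cell-free medium wells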
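% activity derives from luminescence (CellTiter-Glo), normalised to DMSO and no-cell wells. HT-1080-IDH1KD cells, 750/well, had 48 h compound exposure at 37 °C.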
IL1B secr inh: blocks inflammasome-driven IL-1 beta release; THP-1 LPS/ATP IL-1B secretion, AlphaLISA, 16 h; hits give low values; activity change, % at 57.5 µM; actives 4.7% (n = 360,000); in the data active = activity change below about -50%; inconclusive = mostly about -30% to -49%
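Secreted IL-1B measured by AlphaLISA bead assay after 16 h compound exposure of THP-1 cells; compounds (final up to 57.5 uM) added 1 h before LPS (250 ng/mL) and ATP (1.25 mM) stimulation; lower signal means less secretion.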
An asterisk follows results filed as active; i = inactive; ? = inconclusive; . = no result shown; [ ] = another dose, or the depositor's remark. This is one part of a sample in which hits are shown more often than they occur. Unless noted, calls follow the shape of the dose curve; as a rule, active = well fitted curve in the direction sought with a large enough effect; inconclusive = small, poorly fitted or top-dose-only effect, or another doubt; inactive = no such curve, though single readings can be large; an effect the other way counts as inactive or inconclusive. Unless noted, % is scaled to controls: 0 for no effect and ±100 for the full control effect.

SMILES | DT40 TDP1 CPT | HT1080NT lethal | 12-LOX inh | DT40 TDP1 no CPT | HT1080 IDH1KD tx | IL1B secr inh
COc1ccc(Cl)cc1NC(=O)CSc1nc(N2CCOCC2)nc(N2CCOCC2)n1 | ? | 1% | 9% | ? | 8% | 5
COc1ccc(/C=N/N(C(C)=O)c2nc(-c3ccc(C)cc3)cs2)cc1 | -27% | 15% | 6% | 13µM* | 5% | ?
CCC(C)c1ccccc1N1CC(C(=O)Nc2cccc(S(=O)(=O)N3CCOCC3)c2)CC1=O (stereo not drawn) | 18µM* | -2% | 138% | 18µM* | 1% | i
CC(=O)c1cc(-c2ccccc2)n(CC(=O)Nc2ccc(C)c(C)c2)c1C | ? | ? | -7% | 12µM* | -30% | -9
CC1=NS(=O)(=O)NC(C)(C)C1 | 5% | 4% | -22% | 1% | 10% | 13
Cc1ccc(NC(=O)c2ccc(NCCCN3CCOCC3)c([N+](=O)[O-])c2)cc1Cl | ? | 18µM* | -30% | 21µM* | 18µM* | -67*
Cc1ccc2oc(-c3ccccc3)cc(=NCCCCCC(=O)O)c2c1 | . | . | 2% | . | . | .
CCCc1nc(SC)ncc1C(=O)N1CCN(c2ccc(Cl)cc2)CC1 | ? | . | -18% | 23µM* | . | .
Clc1cccc(-c2nc3ccc(Cl)cn3c2Cc2ccccc2)c1 | ? | -21% | 24% | 16µM* | ? | 20
NCCC[C@H](N)CC(=O)N[C@H]1CNC(=O)[C@H]([C@H]2C[C@H](O)N=C(N)N2)NC(=O)C(=CNC(N)=O)NC(=O)[C@H](CO)NC(=O)[C@H](CO)NC1=O | . | . | 0%[22.9 µM] | . | . | .
c1ccc(CN=C2NN=C(c3ccccc3)CS2)cc1 | ? | -11% | ? | ? | -9% | -67*
COc1ccc(/C=N/NC(=O)c2cc3c(ccc4ccccc43)o2)cc1OC | ? | -3% | -5% | ? | -17% | -7
CCCN(CCC)c1nc(C#N)nc(N(CCC)CCC)n1 | ? | 22% | 1% | ? | 2% | -7
NC1=NC[C@@H](Cc2ccc(O)cc2)N1CCCCC1CCCCC1 | 5.2µM* | -21% | -24% | 3.7µM* | -27% | ?
CC(=O)c1c(O)c(C)c(O)c2c1OC1=CC(=O)C(C(C)=O)C(=O)C12C (stereo not drawn) | 3% | . | . | 0% | . | .
COC(=O)[C@@]12C[C@@H](CC(=O)N3CCN(C(=O)c4ccco4)CC3)C(=O)N(Cc3ccc4c(c3)OCO4)C1=CCC(C)(C)C2 | 18µM* | -22% | -8% | 21µM* | -10% | ?
COc1ccc(NC(=O)Cn2c(SCc3ccc(C)cc3)nc3cccnc32)cc1OC | 2.3µM* | . | ? | 1.6µM* | . | .
Cn1c2ccccc2c(=O)c2ccc(NCc3ccc4c(c3)OCO4)cc21 | 23µM* | -3% | ? | 15µM* | -13% | -4
CCOc1ccccc1CNC(=O)CN1C(=O)c2cccnc2Oc2ccc(Cl)cc21 | ? | . | ? | 16µM* | . | .
CC1(C)[C@H]2CC[C@@H](CNC(=O)c3ccc(Cl)cc3)[C@@H]1C2 | . | . | 23%[176 µM] | . | . | .
CN(C)c1cc[n+](CC(=O)Nc2cccc([N+](=O)[O-])c2)cc1 | ? | -6% | -1% | 3.3µM* | -19% | 1
CC(=O)Nc1cccc(Nc2nc3ccccc3n3c(C)nnc23)c1 | 2.6µM* | . | -10% | 2.3µM* | . | .
Cc1c(OCc2ccccc2)c(=O)ccn1Cc1ccc(Cl)cc1 | ? | ? | 5% | 16µM* | ? | -18
CN(C)C(=O)CSc1nc2ccccc2n1Cc1ccccc1 | ? | -4% | 0% | ? | -6% | 10
Cc1cc(Br)ccc1NC(=O)CN(C)C(=O)c1nn(-c2ccc(F)cc2)c2c1CCC2 | . | . | -3% | . | . | .
SMILES | DT40 TDP1 CPT | HT1080NT lethal | 12-LOX inh | DT40 TDP1 no CPT | HT1080 IDH1KD tx | IL1B secr inh
Cc1ccc2[nH]cc(C(c3ccccc3)c3cccs3)c2c1 (stereo not drawn) | ? | . | -30% | 18µM* | . | .
CC(C)c1ccc(NS(=O)(=O)c2ccc3c(c2)oc(=O)n3C)cc1 | 18µM* | -4% | 30% | ? | 1% | 16
CSc1ccc(NC(=O)C2(C)CCN2C(=O)c2cc(C)n(C)n2)cc1 (stereo not drawn) | ? | 2% | -3% | 21µM* | 8% | -4
COc1ccc(NC(=O)c2ccc(C)cc2Cl)c([N+](=O)[O-])c1 | -9% | ? | 10% | -9% | 3%[9.24 µM] | -30
Cc1cc(C)n2nc(/C(C#N)=C/c3ccccn3)c(C#N)c2n1 | ? | -11% | ? | 9.2µM* | -9% | -98*
N#Cc1ccc(S(=O)(=O)N2CCCCC2c2cc(C(=O)NCc3cccnc3)no2)cc1 (stereo not drawn) | ? | 3% | 22% | ? | 3% | -2
Cc1cc(N2C(=O)C3C4CC(c5ccccc5)C(C4)C3C2=O)no1 (stereo not drawn) | -6% | 5% | 17% | -18% | 26% | 17
Cn1c(=O)[nH]c(=O)c2c1nc([N+](=O)[O-])n2Cc1ccccc1 | 0.65µM* | 2.6µM* | 167% | 1µM* | 3.3µM* | .
Cc1c(Cc2ccccc2)sc(NC(=O)Cc2ccccc2)c1C(N)=O | ? | ? | 16µM* | ? | ? | -19
O=C(CSc1nnc(-c2ccccc2F)o1)N1CCCC1 | -7% | 0% | -10% | -7% | 2% | -12
CC(=O)Nc1nnc(CCS(=O)(=O)c2ccc(Cl)cc2)s1 | 22% | 28% | -1% | -6% | 18% | 0
O=C(NC(=O)c1ccccc1O)c1ccc(C(F)(F)F)cc1 | 12µM* | 13µM* | 66% | 7.3µM* | 15µM* | -69*
COc1ccc(CNC(=O)c2c(Nc3ccccc3C)sc(C(=O)c3ccccc3)c2N)cc1 | ? | . | -1% | 5.2µM* | . | .
O=C(NCc1ccccn1)C1CC(c2ccc(F)cc2)=NO1 (stereo not drawn) | -13% | 7% | -12% | -5% | 9% | 8
COc1ccc([C@@H]2CN(c3nnnn3-c3ccccc3)C[C@H]2NC(C)=O)cc1 | . | . | 3% | . | . | .
O=C(c1c[nH]c2ccccc12)N1CCC2(CC1)COc1ccccc1[S+](=O)([O-])N2 | . | . | 7%[6.33 µM] | . | . | .
O=C(NNC(=O)c1cccs1)c1ccccn1 | 16µM* | ? | 12% | ? | ? | 5
Cc1ccc(C2(c3noc(CN(C)Cc4cccnc4)n3)CCCC2)cc1 | ? | 5% | 21% | ? | 7% | 3
CC1CCC(Nc2nc3c(-c4cccc(C(F)(F)F)c4)nnn3c3ccccc23)CC1 (stereo not drawn) | ? | . | -14% | 29µM* | . | .
CCN1C(=O)c2cccc3c(S(=O)(=O)Nc4ccccc4OC)ccc1c23 | 12µM* | -1% | -1% | 15µM* | -11% | -30

High-throughput results (PubChem)
